Compound activity (PubChem BioAssay)
Most compounds without a hit are left out; they make up all but 7.8% or so of the library.
MARV entry inh = Marburg virus entry inhibition. Marburg virus pseudotyped entry inhibition, cell reporter. Potency, µM (titrated, usually from 37.8 µM), actives largely listed as inhibitors. 1.8% of 300,000 active. AID 540276; calls by dose curve; tested in HEK293 cells
HCV inh = HCV inhibition | Potency, µM (titrated, usually from 41.8 µM), actives largely listed as inhibitors | Huh7.5.1 HCVcc-Cre infection, luciferase reporter, 44 h | AID 651820 | 3.4% of 340,000 active; active = well fitted inhibition curve with a large enough effect; inconclusive = small, poorly fitted or top-dose-only effect, or another doubt; inactive = no such curve, though single readings can be large or run the other way
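Seed cells (1,000/well) for 4 h; treat with compound and infect with HCVcc-Cre, moi about 0.5. Incubate 44 h, then detect luciferase activity.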
HCMV inh = blocks human cytomegalovirus replication; HFF cells, HCMV-luciferase reporter, 72 h; stronger effect = lower value; activity change, negative = inhibition, % at 57.5 µM; 4.5% of 410,000 active; in the data active = activity change below about -60%; inconclusive = no clear call, values can overlap the other calls; inactive = above about -39%
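Two-dose cell screen: HFF monolayers treated with compounds and infected with luciferase-expressing HCMV at 1 PFU/cell, 72 h at 37C, then lysed for luciferase measurement.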
Vaccinia Venus = inhibitors of vaccinia virus (Venus reporter); 0.46% of 330,000 active; Potency, µM (series often up to 36.5 µM), hits mostly inhibitors; Vaccinia virus Venus reporter expression, fluorescence; calls by dose curve; tested in A549 cells; also: nearly all actives have a fitted effect of over 30% in size
Vaccinia mCherry = inhibitors of vaccinia virus infection (mCherry reporter signal). 0.63% of 310,000 active. Vaccinia virus mCherry reporter infection, fluorescence. AID 720579. Potency, µM (highest dose often 36.5 µM), usual class: inhibitors; calls by dose curve; tested in A549 cells; also: nearly all actives have a fitted effect of over 35% in size
Lassa entry inh = Lassa virus entry inhibition; AID 540256; Lassa virus pseudotype entry inhibition, cell reporter; Potency, µM (top dose mostly 37.9 µM), usual class: inhibitors; 1.2% of 300,000 active; calls by dose curve; tested in HEK293 cells; also: nearly all actives have a fitted effect of over 50% in size
Large screens that a line does not name were inactive.

Cc1ccc(-c2nnc3ccccc3c2C(=O)Nc2ccccc2F)cc1	Lassa entry inh inconclusive (no result: MARV entry inh, HCV inh)
COc1ccc(Nc2nc(NCc3ccco3)nc(N/N=C/c3ccc(O)cc3)n2)cc1	MARV entry inh inconclusive, HCV inh inconclusive, HCMV inh -61, Vaccinia mCherry inconclusive
CCOC(=O)CNC(=O)CSc1cn(CC(=O)N2CCCCCC2)c2ccccc12	none (no result: MARV entry inh, HCV inh)
CCc1ccc(Oc2c(C(F)(F)F)oc3c(CN4CCN(C)CC4)c(O)ccc3c2=O)cc1	none (no result: HCV inh)
Cc1cc(O)c(CN2CCN(c3ccccc3)CC2)cc1C	none (no result: Vaccinia mCherry)
Cc1ccc2c(c1)C1C[N+](C)(CC(=O)c3ccc(Cl)cc3Cl)CCC1N2C(=O)c1ccc(F)cc1 (centres undefined)	HCV inh 13µM (no result: MARV entry inh, Vaccinia Venus, Vaccinia mCherry, Lassa entry inh)
Cc1cc(NC(=O)c2cn(C3CCCCC3)c(=O)c3c2c2ccccc2n3C)no1	HCV inh 11µM (no result: MARV entry inh, Lassa entry inh)
COc1cccc(-c2coc3ccc(Br)cc3c2=O)c1	none (no result: HCV inh, HCMV inh, Vaccinia Venus, Vaccinia mCherry, Lassa entry inh)
COc1cccc(C2C(C(=O)Nc3ccc(Cl)cc3)=C(C)Nc3c(C(=O)Nc4ccccc4)cnn32)c1OC (centres undefined)	MARV entry inh inconclusive, Lassa entry inh inconclusive (no result: HCV inh)
Cc1ccc(C(=O)CSc2cc(C)nc(SCC(=O)c3ccccc3)n2)cc1	MARV entry inh inconclusive, HCV inh inconclusive, Lassa entry inh inconclusive (no result: Vaccinia mCherry)
COC(=O)c1cc(NC(=O)c2sc3ncn(Cc4cccc(F)c4)c(=O)c3c2C)cc(C(=O)OC)c1	Lassa entry inh inconclusive (no result: MARV entry inh, HCV inh)
c1ccc(Nc2nc(N3CCCCC3)nc(N3CCNCC3)n2)cc1	MARV entry inh 7.3µM, HCV inh inconclusive, Lassa entry inh inconclusive
O=[N+]([O-])c1ccc(/C=N/Nc2nc(N3CCCCC3)nc(N3CCCCC3)n2)o1	MARV entry inh 21µM, HCV inh 14µM, Lassa entry inh inconclusive (no result: Vaccinia Venus, Vaccinia mCherry)
Cc1ccccc1NC(=S)NCCSc1ccc(Cl)cc1	MARV entry inh inconclusive, HCV inh inconclusive, HCMV inh -64, Lassa entry inh inconclusive
CCc1ccc2oc(-c3cc(NC(=O)c4cc([N+](=O)[O-])ccc4N4CCOCC4)ccc3Cl)nc2c1	MARV entry inh inconclusive (no result: HCV inh)
CCC(C(=O)NCC1CCCO1)N(Cc1ccc(F)cc1)C(=O)CNS(=O)(=O)c1ccccc1 (centres undefined)	HCMV inh -71
Cc1cc2ccccn2c1C(=O)c1ccc(NN)c([N+](=O)[O-])c1	MARV entry inh 8.9µM, HCMV inh inconclusive, Vaccinia Venus inconclusive, Vaccinia mCherry 0.89µM, Lassa entry inh inconclusive
O=C(NCc1ccccc1)[C@@H]1C[C@H]1[C@@H](NP(=O)(c1ccccc1)c1ccccc1)c1ccccc1	MARV entry inh inconclusive, Lassa entry inh 1.8µM
CCN1C(=NCCc2ccccn2)NC(c2cccc(C(F)(F)F)c2)C(C(=O)OC)=C1C (centres undefined)	Lassa entry inh inconclusive (no result: HCV inh, HCMV inh, Vaccinia Venus, Vaccinia mCherry)
COc1ccc(/C=N/Nc2nc(NCc3ccco3)nc(Nc3ccc(OC)cc3)n2)cc1	HCV inh inconclusive, HCMV inh inconclusive
CCOCCCNC(=O)c1cc(Cl)c(NC(=O)C2=C(C)OCCS2)cc1OC	HCV inh inconclusive, HCMV inh -80, Lassa entry inh inconclusive
CC(=O)N/C(=C/c1ccccc1)c1sc2ccccc2[n+]1CCCCI	none (no result: MARV entry inh, HCV inh, HCMV inh, Lassa entry inh)
CCOC(=O)N1CCN(Cc2cc(Cl)c3cccnc3c2O)CC1	MARV entry inh inconclusive, HCV inh 4µM, HCMV inh -92, Vaccinia Venus inconclusive, Vaccinia mCherry inconclusive, Lassa entry inh inconclusive
Cc1cc2ccccc2n1-c1ccc(C(=O)N2CCC(C(=O)NCc3ccc(F)cc3)CC2)s1	Lassa entry inh inconclusive (no result: MARV entry inh, HCV inh)
Cc1ccc(C)c(NC(=S)NCCSc2ccc(Cl)cc2)c1	HCV inh inconclusive
O=C(CSc1nnc(Cn2nnc3ccccc32)o1)Nc1cccc(Cl)c1	none
COc1ccc(/C=N/Nc2nc(Nc3ccccc3)nc(N3CCCC3)n2)cc1	HCV inh 10µM
c1ccc(N2CCN(Cc3ccnc4ccccc34)CC2)cc1	MARV entry inh inconclusive, HCV inh 28µM, HCMV inh -83 (no result: Vaccinia Venus, Vaccinia mCherry)
Brc1cc2c(cc1CN1CCN(c3ccccc3)CC1)OCCO2	MARV entry inh inconclusive, Vaccinia mCherry inconclusive, Lassa entry inh inconclusive
Cc1ccc(N/C(N)=N/c2nc(C)cc(N3CCCCC3)n2)c(C)c1	MARV entry inh inconclusive, HCV inh 2.8µM, HCMV inh inconclusive, Vaccinia Venus inconclusive, Vaccinia mCherry inconclusive, Lassa entry inh inconclusive
